# Test results as given in article PMC6602471.
# Over roughly 1,300 sequences, “log fluorescence intensity” has its median near 8.3; the highest 2% begin near 12. For the sample, the highest values were picked, then their nearest neighbours and some sequences at random.
# Target: T1, ETS1 (Homo sapiens, UniProt P14921 1-441)
# T1 sequence: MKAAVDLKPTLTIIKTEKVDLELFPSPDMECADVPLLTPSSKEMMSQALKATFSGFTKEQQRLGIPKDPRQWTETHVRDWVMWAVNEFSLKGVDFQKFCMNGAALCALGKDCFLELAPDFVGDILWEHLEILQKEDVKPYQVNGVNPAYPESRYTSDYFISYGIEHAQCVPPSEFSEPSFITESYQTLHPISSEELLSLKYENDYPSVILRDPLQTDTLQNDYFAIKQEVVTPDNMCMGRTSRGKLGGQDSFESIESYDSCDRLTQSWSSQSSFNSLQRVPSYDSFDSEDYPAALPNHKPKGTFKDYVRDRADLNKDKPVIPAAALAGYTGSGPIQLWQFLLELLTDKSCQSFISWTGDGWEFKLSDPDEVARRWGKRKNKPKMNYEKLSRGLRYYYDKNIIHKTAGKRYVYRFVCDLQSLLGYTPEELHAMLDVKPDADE
# Assay: custom PBM; custom protein-binding microarray; buffer, salt, pH and temperature not stated; high values mean tight binding
# Conditions: dsDNA, one strand shown
row,Sequence,binding signal
1,CTGGGACTTGACCCGACTCTGCCACGTGGGTCGTTTGTCTTGATTCGCTTGACGCTGCTG,8.49 log fluorescence intensity
2,CCGAAGTGTCGTAAACGTCGGATATCCGGTTCTTCTGTCTTGATTCGCTTGACGCTGCTG,12 log fluorescence intensity
3,GCTGCTGCGGTGCATACACCACCGGATGTGACCCCGGTCTTGATTCGCTTGACGCTGCTG,10.2 log fluorescence intensity
4,GCTGCTGCGGTGCATACCCCACCGGATGTAACCCCGGTCTTGATTCGCTTGACGCTGCTG,10 log fluorescence intensity
5,CGGAAGTGTCGAAAACGTCGGATATCCGGTTCTTCTGTCTTGATTCGCTTGACGCTGCTG,12 log fluorescence intensity
6,CAGAATAGGACTTCTTCCCTGAAGCAATTGATAACCGTCTTGATTCGCTTGACGCTGCTG,8.33 log fluorescence intensity
7,CAGCATAGGACTTCGTCCCTGAAGCAATTGATAACCGTCTTGATTCGCTTGACGCTGCTG,8.36 log fluorescence intensity
8,GGAAAAAGGCCCAGTGTAACACCGGAAGTGGGCTTAGTCTTGATTCGCTTGACGCTGCTG,12 log fluorescence intensity
9,CAGCATAGGACTTCTTCCCTGAAGCAATTGATAACCGTCTTGATTCGCTTGACGCTGCTG,8.39 log fluorescence intensity
10,CCTGCTGCGGTGCATACCCCACCGGATGTGACCCCGGTCTTGATTCGCTTGACGCTGCTG,10.4 log fluorescence intensity
11,GTGTATAGGATCCCATCGAACACACGTGTTAAAATGGTCTTGATTCGCTTGACGCTGCTG,8.36 log fluorescence intensity
12,GGAAAAGGGCCCAGGGTAACACCGGAAGTGGGCTTAGTCTTGATTCGCTTGACGCTGCTG,11.8 log fluorescence intensity
13,CGGAAGTGTCGTAAACGTCGTATATCCGGTTCTTCTGTCTTGATTCGCTTGACGCTGCTG,11.8 log fluorescence intensity
14,GATTAATCTCTGCCCTTATTCGCACGTGCCATAACAGTCTTGATTCGCTTGACGCTGCTG,8.31 log fluorescence intensity
15,CGGAAGTGTCGTAAACGTCGGAAATCCGGTTCTTCTGTCTTGATTCGCTTGACGCTGCTG,9.71 log fluorescence intensity
16,TAAAGGGAAGACGGTTGTGGGAGTTCCGGGTATTAAGTCTTGATTCGCTTGACGCTGCTG,8.37 log fluorescence intensity
17,GGAAAAAAGCCCAGGGTAACACCGGAAGTGGGCTTAGTCTTGATTCGCTTGACGCTGCTG,12.1 log fluorescence intensity
18,CAGCATAGGACTTGTTCCCTGAAGCAATTGATAACCGTCTTGATTCGCTTGACGCTGCTG,8.34 log fluorescence intensity
19,GCTGCTGCGGTGCATACCCCACCAGATGTGACCCCGGTCTTGATTCGCTTGACGCTGCTG,8.36 log fluorescence intensity
20,TGGAAGTGTCGTAAACGTCGGATATCCGGTTCTTCTGTCTTGATTCGCTTGACGCTGCTG,11.9 log fluorescence intensity

row,Sequence,binding signal
1,CGGAAGTGTCGTAAACGTCGCATATCCGGTTCTTCTGTCTTGATTCGCTTGACGCTGCTG,12.2 log fluorescence intensity
2,GAAAGGGAAGACGGTTGTGGTAGTTCCGGGTATTAAGTCTTGATTCGCTTGACGCTGCTG,8.75 log fluorescence intensity
3,GGAAAACGGCCCAGGGTAACACCGGAAGTGGGCTTAGTCTTGATTCGCTTGACGCTGCTG,12 log fluorescence intensity
4,CGGAAGTGTCGTAACCGTCGGATATCCGGTTCTTCTGTCTTGATTCGCTTGACGCTGCTG,11.9 log fluorescence intensity
5,TGTCGGGTAAGGGAATGTAGATCACTTGAATGAAAAGTCTTGATTCGCTTGACGCTGCTG,8.32 log fluorescence intensity
6,CAGCAAAGGACTTCTTCCCTGAAGCAATTGATAACCGTCTTGATTCGCTTGACGCTGCTG,8.31 log fluorescence intensity
7,CGGAAGTGTCGTAAACGTCGGACATCCGGTTCTTCTGTCTTGATTCGCTTGACGCTGCTG,12.6 log fluorescence intensity
8,CTGGGACTTGACCCAACTCTGCCACGTGGGTCGCTTGTCTTGATTCGCTTGACGCTGCTG,8.36 log fluorescence intensity
9,GGAAAAAGGCCCAGGGTAACACCGTAAGTGGGCTTAGTCTTGATTCGCTTGACGCTGCTG,8.34 log fluorescence intensity
10,GGAAAAAGGCCCAGGGTAACGCCGGAAGTGGGCTTAGTCTTGATTCGCTTGACGCTGCTG,10.7 log fluorescence intensity
11,TACTGACATATATATGCGAATGCACATGAATAGACCGTCTTGATTCGCTTGACGCTGCTG,8.43 log fluorescence intensity
12,GCTGCTGCGGTACATACCCCACCGGATGTGACCCCGGTCTTGATTCGCTTGACGCTGCTG,10.5 log fluorescence intensity
13,CGGAAGTGTCGTAAACGCCGGATATCCGGTTCTTCTGTCTTGATTCGCTTGACGCTGCTG,13.1 log fluorescence intensity
14,GCTTCTGCGGTGCATACCCCACCGGATGTGACCCCGGTCTTGATTCGCTTGACGCTGCTG,10.3 log fluorescence intensity
15,CGGAAGTGTCGTAAACGTCGGATATCCGGTTCGTCTGTCTTGATTCGCTTGACGCTGCTG,11.9 log fluorescence intensity
16,GGAAAAAGGCCCAGGGTAACAGCGGAAGTGGGCTTAGTCTTGATTCGCTTGACGCTGCTG,10.2 log fluorescence intensity
17,TGTCGGGTAAGGGTATGTAGATCACGTGAATGAAAAGTCTTGATTCGCTTGACGCTGCTG,8.34 log fluorescence intensity
18,CAGCATAGGACTTCCTCCCTGAAGCAATTGATAACCGTCTTGATTCGCTTGACGCTGCTG,12.7 log fluorescence intensity
19,TCCTGCTACCAGCTCCACCCACTTCAGGCCTTGTAGGTCTTGATTCGCTTGACGCTGCTG,8.42 log fluorescence intensity
20,TAAAGGGAAGACGATTGTGGTAGTTCCGGGTATTAAGTCTTGATTCGCTTGACGCTGCTG,8.5 log fluorescence intensity
